# Experimental data as given in PubChem BioAssay (NCATS).
# Results filed as inconclusive are left out. Activity calls are given as the source filed them. The call rests on the fitted dose curve; in most records, active means well fitted cell-killing curve with a large enough effect; inconclusive means small, poorly fitted or top-dose-only effect; inactive means no such curve, though single readings can be large or run the other way.
# Experiment: qHTS of pediatric cancer cell lines to identify multiple opportunities for drug repurposing: Primary screen for SK-N-MC cells (AID 1347093)
# Details: SK-N-MC viability, CellTiter-Glo luminescence, 48 h; series mostly up to 46 µM; activity change, negative = cytotoxic: at the top concentration
# Excerpt: Drug repurposing or repositioning has been offered as a strategy for drug development in oncology programs. This approach has special potential for childhood cancers and other rare or orphan diseases, where the expected return on new drug development has been a disincentive to pharmaceuticals.
# In this project we exploit the poly-pharmacology of drugs to discover new indications via phenotypic screening of a panel of 19 well-characterized cell lines derived from solid tumors seen in children and adolescents. The goal is to identify approved drugs with previously unrecognized anticancer properties that has the potential to reveal new mechanisms and biological processes involved in carcinogenesis or drug resistance. We employed a titration-based paradigm (quantitative high-throughput screening or qHTS), where all compounds were tested at multiple concentrations for their effect on cell viability. Concentration-response curves (CRCs) were derived directly from the primary screen, and both potency and efficacy values were used to identify compounds with robust bioactivity profiles. We screened the NIH Chemical Genomics Center (NCGC) Pharmaceutical Collection (NPC) and Mechanism Interrogation Plate (MIPE) small molecule collections of approved and investigational compounds against these cell lines; and measured metabolically active cells after 48 hours of compound treatment as a proxy for cell viability.
# Assay Submitter: Nathalia J. Martinez, National Center for Advancing Translational Sciences, National Institutes of Health, Rockville, MD, USA; email: natalia.martinez@nih.gov
# [1] Shen, M et al. Quantitative high-throughput phenotypic screening of pediatric cancer cell lines identifies multiple opportunities for drug repurposing. Oncotarget 2017 Dec 19;9(4):4758-4772. PMID 29435139.
# The cells were obtained from University of North Carolina (UNC), Pediatric Preclinical Testing Program (PPT), and Coriell Institute (CI).
# qHTS cell viability assay:
# Cells were assayed in growth media at a density of 500-1,000 cells/well. Five microliters of cells were dispensed into 1,536-well, white, solid-bottom, TC-treated plates (Greiner Bio One) using a multidrop dispenser and incubated at 37 degrees C, 5% CO2, under a humidified atmosphere for 5 hours. Twenty-three nanoliters of compounds and controls (neutral control DMSO or positive control bortezomib at final concentration of 2.3 µM) were subsequently transferred by Kalypsys pintool. For primary screens, the MIPE collection was tested at 11-point dilutions (final concentrations range from 0.78 nM to 46 µM) and the NPC collection at 8-point dilutions (final concentrations range from 0.59nM to 46 µM). Compounds tested in follow-up screens were assayed at 11-point dilutions. Cells were incubated for 48 hours, followed by addition of 3 uL of CellTiter-Glo (Promega). After a 15 min incubation at room temperature, samples were analyzed for luminescence intensity using a ViewLux High-throughput CCD imager equipped with clear filters.
row,Compound,"activity change, negative = cytotoxic"
1,C[C@@H](c1ncncc1F)C(O)(Cn1cncn1)c1ccc(F)cc1F (stereo not given in full),-9.73% (inactive)
2,CC[C@H](C)[C@H](N)C(=O)O,2.15% (inactive)
3,CN1CC(=O)NC1=N,4.64% (inactive)
4,NS(=O)(=O)c1ccc(NC(=O)CCC(=O)O)cc1,-8.15% (inactive)
5,CC(=O)Nc1ccccc1,-16.2% (inactive)
6,NC(N)=NCCN1CCCCCCC1,-13.5% [at 0.597 µM] (inactive)
7,C/C=C1\[C@H]2C=C(C)C[C@]1(N)c1ccc(=O)[nH]c1C2,4.04% (inactive)
8,CCCCOC(=O)c1ccc(N)cc1,6.21% (inactive)
9,Cc1cc(=O)[nH]c(=S)[nH]1,-25.7% (inactive)
10,CCN(CC)CCOC(=O)C(c1ccccc1)c1ccccc1,-0.286% (inactive)
11,CC1CC(OC(=O)c2ccccc2O)CC(C)(C)C1 (stereo not given),-13.4% (inactive)
12,COc1cc(C(=O)NCCCCCC(=O)O)cc(OC)c1OC,2.97% (inactive)
13,Cc1c(C)c2c(c(C)c1OC(=O)c1cccnc1)CC[C@@](C)(CCC[C@H](C)CCC[C@H](C)CCCC(C)C)O2,-20.1% (inactive)
14,CCOc1cc(NC(C)=O)ccc1C(=O)OC,7.86% (inactive)
15,O=C(O)CCC(=O)O,-2.9% (inactive)
16,CCOC(=O)[C@H](CCc1ccccc1)N[C@@H](C)C(=O)N1Cc2cc(OC)c(OC)cc2C[C@H]1C(=O)O,11.3% (inactive)
17,CC(C)CCOC(=O)c1ccc(N(C)C)cc1,-19.7% (inactive)
18,Nc1ccc(S(=O)(=O)c2ccc(N)cc2)cc1,4.48% (inactive)
19,CCCCC1(COC(=O)CCC(=O)O)C(=O)N(c2ccccc2)N(c2ccccc2)C1=O,14% (inactive)
20,CC(=O)N[C@@H](Cc1ccc(O)cc1)C(=O)O,-40.7% (inactive)

row,Compound,"activity change, negative = cytotoxic"
1,CC(C)=CCC[C@@](C)(O)[C@H]1CC=C(C)CC1,4.22% (inactive)
2,CC(=O)N1C[C@H](O)C[C@H]1C(=O)O,-8.42% (inactive)
3,CC(C)(C)C(=O)OCOC(=O)[C@@H]1N2C(=O)[C@@H](NC(=O)[C@H](N)c3ccccc3)[C@H]2SC1(C)C,17.5% (inactive)
4,C[N+](C)(C)CC[N+]1(C)Cc2c(Cl)c(Cl)c(Cl)c(Cl)c2C1,5.37% (inactive)
5,CCCCCOC(=O)Nc1nc(=O)n([C@@H]2O[C@H](C)[C@@H](O)[C@H]2O)cc1F,29.2% (inactive)
6,CN1C(C)(C)CCCC1(C)C,-20% (inactive)
7,Cn1cc(C(=O)[C@@H]2CCc3nc[nH]c3C2)c2ccccc21,-5.19% (inactive)
8,O=C(O)CCCc1ccccc1,-23.4% (inactive)
9,CC(=O)N(CC(O)CO)c1c(I)c(C(=O)NCC(O)CO)c(I)c(C(=O)NCC(O)CO)c1I (stereo not given),-15.9% (inactive)
10,FC(F)(F)C(Cl)Br (stereo not given),-14.5% (inactive)
11,CO[C@@]1(NC(=O)C(C(=O)O)c2ccc(O)cc2)C(=O)N2C(C(=O)O)=C(CSc3nnnn3C)CO[C@@H]21 (stereo not given in full),-3.76% (inactive)
12,O=C(/C=C/c1ccc(O)c(O)c1)O[C@@H]1C[C@@](OC(=O)/C=C/c2ccc(O)c(O)c2)(C(=O)O)C[C@@H](O)[C@@H]1O,8.72% (inactive)
13,O=C(Cn1ccnc1[N+](=O)[O-])NCc1ccccc1,21% (inactive)
14,CN/C(=C\[N+](=O)[O-])NCCSCc1csc(CN(C)C)n1,-12.2% (inactive)
15,NC(N)=NS(=O)(=O)c1ccc(N)cc1,3.3% (inactive)
16,OCC(O)CS (stereo not given),9.69% (inactive)
17,CC(CSC(=O)c1ccccc1)C(=O)N1C[C@@H](Sc2ccccc2)C[C@H]1C(=O)O (stereo not given in full),-21% [at 16.1 µM] (inactive)
18,CC1(C)S[C@@H]2[C@H](N=CN3CCCCCC3)C(=O)N2[C@H]1C(=O)O,2.9% (inactive)
19,CC(=O)Oc1cccc(O)c1,-17.4% (inactive)
20,Cc1ccsc1C(=CCCN1CCC[C@@H](C(=O)O)C1)c1sccc1C,-12.7% (inactive)
